CYP2C9 activ – human CYP2C9 activators, primary screen, biochemical, luminescence | Cytochrome P450 2C9 (Homo sapiens), P11712 | recombinant CYP2C9, luciferin-H conversion; active compounds read high; factor 1 = untreated enzyme, 0 = blocked | activation factor at 5 µM | 96,000 compounds, 1.4% hits | AID 1024, 2008;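 active = activation factor of 2 or more for CYP2C9 at a 5 µM dose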;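 also: 0 = sulfaphenazole-blocked wells and 1 = vehicle-only wells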
PTK2B oligo ant – antagonists of Pyk2 self-association, primary screen, Q293 cells, FERM NanoBiT luminescence, HTS | z-score (the deposit names both 25 µM and 10 µM) | active compounds read low | AID 1347419, 2020 | 99,000 compounds, 0.83% hits | Protein-tyrosine kinase 2-beta (Homo sapiens), Q14289;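 active = Z-score of -3 or lower, scaled per plate to the spread of control and sample wells; inactive = z-score above -3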;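 also: negative z-score means lost luminescence so less FERM oligomerization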
CYP2C9 inh – blockers of cytochrome P450 2C9 activity – biochemical, luminescence, ADME assay, primary screen | P11712 | CYP2C9 Supersomes, luciferin-H conversion | inhibition, % at 5 µM | 96,000 compounds, 20% hits;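 active = blocking of liver enzyme CYP2C9 beyond about 50% at 5 µM, limit read from the data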
CYP2C19 act – human CYP2C19 activators, primary screen, biochemical, luminescence; Cytochrome P450 2C19 (Homo sapiens), P33261; recombinant CYP2C19, luciferin-H EGE luminescence; active compounds read high; 0 = fully inhibited enzyme, 1 = untreated enzyme; activation factor at 5 µM; 96,000 tested, under 10 active; AID 1025, 2008;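 active = activation factor of at least 2 at 5 µM in the primary screen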;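 also: 0 = wells with 2.5 mM tranylcypromine and 1 = vehicle-only wells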
Target sequence (P33261 whole entry, looked up): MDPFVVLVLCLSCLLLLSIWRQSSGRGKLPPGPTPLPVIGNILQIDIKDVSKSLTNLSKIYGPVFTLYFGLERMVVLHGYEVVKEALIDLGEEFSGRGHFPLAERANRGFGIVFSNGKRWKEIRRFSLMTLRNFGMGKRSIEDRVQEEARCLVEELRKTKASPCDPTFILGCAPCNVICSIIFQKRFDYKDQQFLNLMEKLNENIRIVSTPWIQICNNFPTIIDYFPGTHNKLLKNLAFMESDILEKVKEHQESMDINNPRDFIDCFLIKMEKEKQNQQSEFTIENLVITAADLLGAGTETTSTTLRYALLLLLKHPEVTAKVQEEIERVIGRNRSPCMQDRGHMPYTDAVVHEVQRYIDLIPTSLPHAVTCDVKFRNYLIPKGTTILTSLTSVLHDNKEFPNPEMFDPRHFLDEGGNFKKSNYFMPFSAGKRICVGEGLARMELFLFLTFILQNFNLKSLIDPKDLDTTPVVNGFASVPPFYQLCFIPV
CYP2C19 inhib – blockers of cytochrome P450 2C19 activity – biochemical, luminescence, ADME assay, primary screen; 96,000 compounds, 21% hits; P33261; CYP2C19 Supersomes, luciferin-H EGE luminescence, 30 min; inhibition, % at 5 µM;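 active = CYP2C19 inhibition above a set limit at 5 µM in the primary screen, cut at about 50% in these data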;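 also: plate controls were negative control wells for no effect and 2.5 mM tranylcypromine positive control for full effect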
* = called active by the depositor; x = not tested or not shown. Compounds with a hit are over-represented: about 28% of the library has one in this group of screens.

SMILES | CYP2C9 activ | PTK2B oligo ant | CYP2C9 inh | CYP2C19 act | CYP2C19 inhib
CO/N=C/c1cc([N+](=O)[O-])ccc1Sc1ccc(C)cc1 | 0.4 | 0.74 | 64* | 0.4 | 65*
CCOC(=O)c1ccccc1NC(=O)CCNC(=O)Cn1cnc2ccccc2c1=O | 0.5 | 0.19 | 52* | 1 | -3
CC(C)CNc1oc(-c2ccco2)nc1C#N | x | 0.59 | x | x | x
COc1ccccc1CN(Cc1nc2ccccc2c(=O)[nH]1)C(=O)Nc1ccccc1 | 0.8 | 0.16 | 24 | 0.6 | 36
Cc1cccc2cc(C#N)c(SCC(=O)N3CC(=O)Nc4ccccc43)nc12 | 0.5 | -3.1* | 48 | 1 | 4
CCCn1nnc(NC(=O)COc2ccc(Cl)cc2)n1 | 0.9 | 1.5 | 10 | 0.7 | 30
Cc1ccc(CNC(=O)CCS(=O)(=O)c2cccc3nonc23)cc1 | 1.2 | 1.1 | -23 | 0.6 | 37
COc1cccc(OC)c1C(=O)Nc1cc(Cl)ccc1N1CCOCC1 | 0.4 | -0.04 | 62* | 0.6 | 41
NC(=O)c1ccccc1NS(=O)(=O)c1ccccc1 | 2.3* | -0.05 | -133 | 0.7 | 25
CN(C)S(=O)(=O)c1ccc(C(=O)Nc2ccnn2C2CCCCC2)cc1 | 0.4 | 0.86 | 63* | 1 | -4
CC1CCC2(CC1)NC(=O)N(Cc1nc(-c3ccccc3)no1)C2=O (stereo not drawn) | 1 | 0.97 | -2 | 0.7 | 33
Cc1occc1C(=O)Nc1cccc(/C=C/C(=O)O)c1 | x | -0.31 | x | x | x
CCOc1ccc(N(CC(=O)N2CC=C(c3ccccc3)CC2)S(=O)(=O)c2c(C)noc2C)cc1 | 0.7 | x | 31 | 0.4 | 64*
COc1cccc(C2=Nn3c(nnc3-c3ccccc3O)SC2)c1 | 0.3 | -0.32 | 69* | 0.6 | 43
CC(NC(=O)OCc1ccccc1)C(=O)N1CC(O)CC1C(=O)O (stereo not drawn) | 1.2 | 0.91 | -16 | 1.2 | -16
COc1ccc(N2CCN(C(=O)C3CCC(Cn4c(=S)[nH]c5ccccc5c4=O)CC3)CC2)cc1 (stereo not drawn) | 0.2 | -0.14 | 81* | 0.2 | 83*
CCOC(=O)/C=C1\SCC(=O)N1CC(=O)NC1CCCCC1 | 1 | 0.89 | 3 | 0.3 | 67*
Cn1c(SCc2ccccc2)nnc1-c1cnccn1 | 0.9 | -0.67 | 8 | 0.8 | 25
O=C(Cn1cnc2c(nnn2Cc2ccc(F)cc2)c1=O)N1CCN(c2ccccc2)CC1 | 1.3 | 0.43 | -33 | 0.9 | 11
CS(=O)(=O)N(CCc1ccccc1)CC(=O)NCC1CCCO1 (stereo not drawn) | 1 | 0.26 | 2 | 0.4 | 56*
O=C(CSc1nc2cc(Cl)ccc2o1)NCCc1ccccc1 | 0.3 | -0.03 | 65* | 0.5 | 51*
COc1nc(N(C#N)CC(N)=O)nc(N2CCCC2)n1 | 1 | 0.36 | -2 | 1 | -4
COc1ccccc1NC(=O)C(C)NS(=O)(=O)c1ccc(Cl)cc1 (stereo not drawn) | 3.4* | 0.85 | -237 | 0.3 | 74*
O=C(c1cccn2c(=O)c3ccccc3nc12)N1CCN(c2ccccn2)CC1 | 0.4 | 0.1 | 59* | 0.6 | 36
CN1CCN(C(=O)c2cc3nc(-c4ccc(F)cc4)cc(C(F)(F)F)n3n2)CC1 | 1.2 | 0.81 | -20 | 1.2 | -18
SMILES | CYP2C9 activ | PTK2B oligo ant | CYP2C9 inh | CYP2C19 act | CYP2C19 inhib
Cc1cc(=O)oc(C)c1C(=O)N[C@@H]1CCCCNC1=O | 1.1 | 0.03 | -10 | 1.1 | -12
Cc1ccc(S(=O)(=O)NC(CC(C)C)C(=O)Nc2nccs2)cc1 (stereo not drawn) | 0.2 | -0.24 | 81* | 0.6 | 43
CCCCC(=O)NC(c1cccc([N+](=O)[O-])c1)c1c(OC(C)=O)ccc2ccccc12 (stereo not drawn) | x | -4.3* | x | x | x
CCCOc1ccc(NC(=O)c2c(-c3ccccc3)noc2C)cc1 | 1 | x | 1 | 0.9 | 6
Cc1ccc([N+](=O)[O-])cc1NC(=O)CN(C(=O)c1ccc(Cl)cc1)C1CCCCC1 | 0.6 | -0.96 | 37 | 0.5 | 46
CCC(CC)c1nnc(NC(=O)c2c(-c3ccccc3)noc2C)s1 | 0.4 | x | 58* | 0.8 | 19
O=C1C(=C(c2ccccc2)c2ccccc2)Nc2ccccc21 | 0.1 | -2.9 | 89* | 0.4 | 64*
CCc1cc(=O)oc2cc(C)cc(OC(=O)c3ccco3)c12 | 0.8 | -0.75 | 25 | 0.3 | 66*
CC1=C(n2nnc3ccccc32)C(c2ccccc2)C(C#N)=C(N)O1 (stereo not drawn) | 0.7 | -0.34 | 26 | 0.7 | 30

Compound activity: PubChem BioAssay, Sanford-Burnham Center for Chemical Genomics
